# Assay results: article PMC7862700, “An all-to-all approach to the identification of sequence-specific readers for epigenetic DNA modifications on cytosine”
# Legend:
# Experiment in all cases: DAPPL (digital affinity profiling via proximity ligation, sequencing); 10 mM Tris-HCl pH 7.5, 50 mM NaCl, 1 mM DTT, 4% glycerol, room temperature, 30 min; GST-TFs on glutathione beads, 16-mer random dsDNA library, 0.1% formaldehyde crosslink after washing; high values mean tight binding
# Settings in all cases: protein: recombinant; tags: N-terminal GST; dsDNA, one strand shown
# FLI1 = biological target: T1, FLI1 (Homo sapiens, UniProt Q01543 1-452)
# T1 sequence: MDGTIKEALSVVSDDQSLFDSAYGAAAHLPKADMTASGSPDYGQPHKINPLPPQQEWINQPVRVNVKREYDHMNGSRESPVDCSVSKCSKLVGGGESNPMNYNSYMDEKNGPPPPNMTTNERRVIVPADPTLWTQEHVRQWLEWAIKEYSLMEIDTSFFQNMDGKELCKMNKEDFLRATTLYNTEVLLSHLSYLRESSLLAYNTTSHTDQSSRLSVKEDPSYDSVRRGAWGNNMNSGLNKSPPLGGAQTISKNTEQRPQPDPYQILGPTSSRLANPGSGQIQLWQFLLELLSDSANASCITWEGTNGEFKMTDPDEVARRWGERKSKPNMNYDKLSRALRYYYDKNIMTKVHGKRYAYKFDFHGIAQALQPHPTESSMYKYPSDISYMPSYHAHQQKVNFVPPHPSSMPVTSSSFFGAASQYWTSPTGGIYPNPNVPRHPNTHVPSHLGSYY
# Method in brief: (§1)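 Pools were built from human transcription factors expressed in yeast as GST fusions, captured on glutathione beads and DNA-barcoded, along with a tag-only sample. Incubation with 200 nmole of a 16-mer random double-stranded DNA library lasted 30 min at room temperature in Tris/NaCl/DTT/glycerol buffer, and was followed by washing, 0.1% formaldehyde crosslinking, proximity ligation, PCR amplification and Illumina NextSeq500 sequencing. Binding signal is the quotient of each hexamer's read frequency for a factor and its frequency for the tag-only sample.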
# ELK1 = biological target: T2, ELK1 (Homo sapiens, UniProt P19419 1-428)
# T2 sequence: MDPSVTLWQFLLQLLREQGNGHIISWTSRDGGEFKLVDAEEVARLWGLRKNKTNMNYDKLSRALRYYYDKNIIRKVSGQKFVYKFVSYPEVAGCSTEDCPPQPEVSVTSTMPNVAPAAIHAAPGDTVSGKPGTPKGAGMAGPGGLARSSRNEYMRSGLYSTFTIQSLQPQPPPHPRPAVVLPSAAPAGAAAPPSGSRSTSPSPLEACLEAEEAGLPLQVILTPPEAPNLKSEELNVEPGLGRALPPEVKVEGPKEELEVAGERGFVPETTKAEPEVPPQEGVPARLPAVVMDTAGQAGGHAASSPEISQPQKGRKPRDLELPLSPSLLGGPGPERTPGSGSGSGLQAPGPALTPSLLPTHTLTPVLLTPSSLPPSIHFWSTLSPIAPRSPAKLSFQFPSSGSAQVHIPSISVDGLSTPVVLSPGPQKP
# Method in brief: as §1
# GABPA = biological target: T3, GABPA (Homo sapiens, UniProt Q06546 1-454)
# T3 sequence: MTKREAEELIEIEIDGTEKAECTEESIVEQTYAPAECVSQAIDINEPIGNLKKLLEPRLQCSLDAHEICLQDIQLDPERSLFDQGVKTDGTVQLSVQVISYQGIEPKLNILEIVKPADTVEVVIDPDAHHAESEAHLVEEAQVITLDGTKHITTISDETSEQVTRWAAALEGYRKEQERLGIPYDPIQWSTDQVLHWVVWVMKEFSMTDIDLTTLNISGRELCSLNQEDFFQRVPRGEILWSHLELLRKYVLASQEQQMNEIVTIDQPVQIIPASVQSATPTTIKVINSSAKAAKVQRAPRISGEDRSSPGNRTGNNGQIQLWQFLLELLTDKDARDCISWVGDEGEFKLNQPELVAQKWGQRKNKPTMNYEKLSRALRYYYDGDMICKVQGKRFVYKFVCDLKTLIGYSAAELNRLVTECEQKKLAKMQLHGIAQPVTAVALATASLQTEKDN
# Method in brief: as §1
# ERG = biological target: T4, ERG (Homo sapiens, UniProt P11308 1-479)
# T4 sequence: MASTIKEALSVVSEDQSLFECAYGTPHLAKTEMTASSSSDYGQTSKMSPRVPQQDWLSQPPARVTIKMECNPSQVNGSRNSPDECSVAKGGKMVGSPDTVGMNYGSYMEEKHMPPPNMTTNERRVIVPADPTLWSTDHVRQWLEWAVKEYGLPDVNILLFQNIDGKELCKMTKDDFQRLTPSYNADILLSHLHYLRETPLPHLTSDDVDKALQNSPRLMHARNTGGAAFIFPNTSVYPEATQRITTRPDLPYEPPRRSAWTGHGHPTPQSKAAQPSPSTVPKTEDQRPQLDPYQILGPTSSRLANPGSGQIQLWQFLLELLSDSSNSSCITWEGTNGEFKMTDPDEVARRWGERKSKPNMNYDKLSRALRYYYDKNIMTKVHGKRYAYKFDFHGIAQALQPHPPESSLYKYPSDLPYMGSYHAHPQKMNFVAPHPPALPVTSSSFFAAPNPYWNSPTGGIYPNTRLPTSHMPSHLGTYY
# Method in brief: as §1
# ELF1 = ELF1 (Homo sapiens, UniProt P32519 1-619)
# Method in brief: as §1
# EHF = biological target: T5, EHF (Homo sapiens, UniProt Q9NZC4 1-300)
# T5 sequence: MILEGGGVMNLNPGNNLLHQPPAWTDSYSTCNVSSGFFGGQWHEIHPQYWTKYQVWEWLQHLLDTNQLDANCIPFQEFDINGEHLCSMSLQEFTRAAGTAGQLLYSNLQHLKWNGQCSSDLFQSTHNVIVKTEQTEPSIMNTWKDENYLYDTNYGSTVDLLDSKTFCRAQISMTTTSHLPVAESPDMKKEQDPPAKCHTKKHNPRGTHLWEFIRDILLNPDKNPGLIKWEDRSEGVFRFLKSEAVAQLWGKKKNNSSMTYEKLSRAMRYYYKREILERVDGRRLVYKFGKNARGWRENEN
# Method in brief: as §1
# SPI1 = SPI1 (Homo sapiens, UniProt P17947 1-270)
# Method in brief: as §1
# SPIB = SPIB (Homo sapiens, UniProt Q01892 1-262)
# Method in brief: as §1
# ELK3 = biological target: T6, ELK3 (Homo sapiens, UniProt P41970 1-407)
# T6 sequence: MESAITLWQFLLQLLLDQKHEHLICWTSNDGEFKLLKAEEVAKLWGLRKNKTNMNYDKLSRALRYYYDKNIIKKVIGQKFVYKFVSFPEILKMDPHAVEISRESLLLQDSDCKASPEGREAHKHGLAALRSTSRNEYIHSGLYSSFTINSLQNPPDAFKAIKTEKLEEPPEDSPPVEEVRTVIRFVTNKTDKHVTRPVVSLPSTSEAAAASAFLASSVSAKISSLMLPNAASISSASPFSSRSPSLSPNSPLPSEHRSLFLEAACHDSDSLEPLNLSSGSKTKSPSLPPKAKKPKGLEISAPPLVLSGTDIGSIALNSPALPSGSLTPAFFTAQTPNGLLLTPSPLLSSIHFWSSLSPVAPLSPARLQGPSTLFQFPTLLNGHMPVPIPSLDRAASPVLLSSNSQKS
# Method in brief: as §1
# FEV = biological target: T7, FEV (Homo sapiens, UniProt Q99581 1-238)
# T7 sequence: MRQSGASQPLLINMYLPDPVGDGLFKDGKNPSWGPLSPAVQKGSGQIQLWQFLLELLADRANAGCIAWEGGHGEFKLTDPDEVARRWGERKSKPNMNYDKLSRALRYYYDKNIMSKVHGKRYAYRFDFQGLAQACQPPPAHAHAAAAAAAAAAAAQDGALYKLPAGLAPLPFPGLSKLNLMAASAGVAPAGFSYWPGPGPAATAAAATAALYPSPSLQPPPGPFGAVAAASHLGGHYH
# Method in brief: as §1
# ETV5 = ETV5 (Homo sapiens, UniProt P41161 1-510)
# Method in brief: as §1
# SPIC = biological target: T8, SPIC (Homo sapiens, UniProt Q8N5J4 1-248)
# T8 sequence: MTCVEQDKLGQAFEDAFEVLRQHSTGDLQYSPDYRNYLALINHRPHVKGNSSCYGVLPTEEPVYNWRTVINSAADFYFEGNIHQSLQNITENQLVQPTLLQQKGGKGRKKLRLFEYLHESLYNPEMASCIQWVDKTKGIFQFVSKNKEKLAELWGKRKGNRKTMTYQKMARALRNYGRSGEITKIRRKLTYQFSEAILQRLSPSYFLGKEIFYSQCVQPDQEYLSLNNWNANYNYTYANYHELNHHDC
# Method in brief: as §1
# ELF4 = ELF4 (Homo sapiens, UniProt Q99607 1-663)
# Method in brief: as §1
# ELK4 = biological target: T9, ELK4 (Homo sapiens, UniProt P28324-2 1-405)
# T9 sequence: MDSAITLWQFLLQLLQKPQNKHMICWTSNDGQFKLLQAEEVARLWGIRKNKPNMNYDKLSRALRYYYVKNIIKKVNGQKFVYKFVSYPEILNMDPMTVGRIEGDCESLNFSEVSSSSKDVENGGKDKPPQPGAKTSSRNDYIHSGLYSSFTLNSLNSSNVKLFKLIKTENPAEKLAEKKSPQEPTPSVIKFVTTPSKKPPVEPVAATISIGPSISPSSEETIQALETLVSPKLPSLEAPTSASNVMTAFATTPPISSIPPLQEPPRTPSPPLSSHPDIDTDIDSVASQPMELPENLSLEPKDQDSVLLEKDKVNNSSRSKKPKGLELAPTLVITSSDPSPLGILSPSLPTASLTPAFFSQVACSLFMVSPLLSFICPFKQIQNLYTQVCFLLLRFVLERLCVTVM
# Method in brief: as §1
# ETV2 = biological target: T10, ETV2 (Homo sapiens, UniProt O00321 1-342)
# T10 sequence: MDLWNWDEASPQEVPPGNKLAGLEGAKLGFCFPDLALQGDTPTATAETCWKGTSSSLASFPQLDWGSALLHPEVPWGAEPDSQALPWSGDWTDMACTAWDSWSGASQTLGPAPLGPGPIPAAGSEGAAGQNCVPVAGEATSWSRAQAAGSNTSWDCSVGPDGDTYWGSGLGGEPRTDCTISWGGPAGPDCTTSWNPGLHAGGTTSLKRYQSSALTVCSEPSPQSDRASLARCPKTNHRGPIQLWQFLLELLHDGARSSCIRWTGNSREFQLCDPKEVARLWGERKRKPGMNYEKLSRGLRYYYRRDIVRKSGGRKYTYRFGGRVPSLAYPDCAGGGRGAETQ
# Method in brief: as §1
# ELF3 = biological target: T11, ELF3 (Homo sapiens, UniProt P78545 1-371)
# T11 sequence: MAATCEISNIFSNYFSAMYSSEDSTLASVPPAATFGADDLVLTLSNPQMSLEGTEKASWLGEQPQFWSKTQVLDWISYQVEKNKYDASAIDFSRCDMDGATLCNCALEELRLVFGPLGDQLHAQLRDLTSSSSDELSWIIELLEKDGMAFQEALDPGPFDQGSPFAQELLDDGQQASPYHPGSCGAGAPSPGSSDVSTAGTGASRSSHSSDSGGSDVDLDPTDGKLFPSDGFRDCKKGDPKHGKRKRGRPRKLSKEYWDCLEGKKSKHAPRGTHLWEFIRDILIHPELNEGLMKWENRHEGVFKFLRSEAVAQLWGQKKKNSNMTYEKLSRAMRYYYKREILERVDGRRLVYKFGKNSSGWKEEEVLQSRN
# Method in brief: as §1
# ETV1 = ETV1 (Homo sapiens, UniProt P50549 1-477)
# Method in brief: as §1
# SPIB, sequence (Q01892 whole entry): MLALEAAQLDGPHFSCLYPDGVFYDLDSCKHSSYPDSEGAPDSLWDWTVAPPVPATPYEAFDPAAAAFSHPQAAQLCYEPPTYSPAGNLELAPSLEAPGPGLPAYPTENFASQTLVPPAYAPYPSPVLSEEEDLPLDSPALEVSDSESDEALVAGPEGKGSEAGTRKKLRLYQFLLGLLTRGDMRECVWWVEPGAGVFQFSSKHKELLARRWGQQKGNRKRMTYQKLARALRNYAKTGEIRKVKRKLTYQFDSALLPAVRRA
# ETV5, sequence (P41161 whole entry): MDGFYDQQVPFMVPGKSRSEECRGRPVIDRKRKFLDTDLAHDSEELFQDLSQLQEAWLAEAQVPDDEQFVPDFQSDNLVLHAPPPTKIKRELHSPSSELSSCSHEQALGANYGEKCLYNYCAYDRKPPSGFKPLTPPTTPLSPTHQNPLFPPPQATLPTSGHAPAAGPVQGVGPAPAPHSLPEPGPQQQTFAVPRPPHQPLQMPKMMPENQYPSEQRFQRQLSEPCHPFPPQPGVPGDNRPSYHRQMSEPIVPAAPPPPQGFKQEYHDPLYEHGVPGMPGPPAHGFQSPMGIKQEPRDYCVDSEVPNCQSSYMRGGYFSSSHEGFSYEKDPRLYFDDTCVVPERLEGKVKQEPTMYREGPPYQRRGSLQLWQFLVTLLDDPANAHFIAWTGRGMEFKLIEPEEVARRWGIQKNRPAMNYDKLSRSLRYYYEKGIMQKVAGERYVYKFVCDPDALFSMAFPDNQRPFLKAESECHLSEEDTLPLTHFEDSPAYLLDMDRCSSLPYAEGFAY
# ELF1, sequence (P32519 whole entry): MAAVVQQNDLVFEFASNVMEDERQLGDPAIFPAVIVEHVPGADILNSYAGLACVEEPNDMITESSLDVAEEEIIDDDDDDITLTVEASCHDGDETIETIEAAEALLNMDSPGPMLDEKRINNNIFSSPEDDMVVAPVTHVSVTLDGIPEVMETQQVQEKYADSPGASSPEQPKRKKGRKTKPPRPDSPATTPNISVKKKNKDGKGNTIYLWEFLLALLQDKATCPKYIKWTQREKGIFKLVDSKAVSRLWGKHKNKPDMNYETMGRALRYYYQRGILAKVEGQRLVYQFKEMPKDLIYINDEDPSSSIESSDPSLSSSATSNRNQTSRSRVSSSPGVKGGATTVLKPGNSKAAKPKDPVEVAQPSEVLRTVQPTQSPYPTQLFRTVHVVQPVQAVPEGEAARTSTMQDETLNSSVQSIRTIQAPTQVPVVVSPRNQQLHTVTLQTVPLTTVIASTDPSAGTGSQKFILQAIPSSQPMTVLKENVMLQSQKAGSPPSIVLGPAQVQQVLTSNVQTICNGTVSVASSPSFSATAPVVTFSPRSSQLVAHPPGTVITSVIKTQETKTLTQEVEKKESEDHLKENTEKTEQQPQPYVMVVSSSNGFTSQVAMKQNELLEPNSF
# ELF4, sequence (Q99607 whole entry): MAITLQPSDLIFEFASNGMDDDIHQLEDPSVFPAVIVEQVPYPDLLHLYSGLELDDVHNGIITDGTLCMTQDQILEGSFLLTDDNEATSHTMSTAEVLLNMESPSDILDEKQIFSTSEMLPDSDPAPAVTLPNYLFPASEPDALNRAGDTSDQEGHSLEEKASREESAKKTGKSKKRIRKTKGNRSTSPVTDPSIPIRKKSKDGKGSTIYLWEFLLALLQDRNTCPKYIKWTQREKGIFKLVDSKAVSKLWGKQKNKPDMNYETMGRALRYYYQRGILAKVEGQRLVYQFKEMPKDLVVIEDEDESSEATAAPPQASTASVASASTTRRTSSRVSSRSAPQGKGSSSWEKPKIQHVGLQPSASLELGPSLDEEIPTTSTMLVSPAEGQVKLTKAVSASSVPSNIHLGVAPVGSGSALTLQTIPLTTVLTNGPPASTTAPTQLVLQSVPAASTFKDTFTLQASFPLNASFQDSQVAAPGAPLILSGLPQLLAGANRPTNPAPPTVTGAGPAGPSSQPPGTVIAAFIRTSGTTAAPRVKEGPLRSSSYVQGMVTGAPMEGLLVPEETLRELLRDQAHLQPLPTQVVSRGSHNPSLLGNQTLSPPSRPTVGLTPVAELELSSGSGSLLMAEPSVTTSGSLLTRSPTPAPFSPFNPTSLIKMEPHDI
# ETV1, sequence (P50549 whole entry): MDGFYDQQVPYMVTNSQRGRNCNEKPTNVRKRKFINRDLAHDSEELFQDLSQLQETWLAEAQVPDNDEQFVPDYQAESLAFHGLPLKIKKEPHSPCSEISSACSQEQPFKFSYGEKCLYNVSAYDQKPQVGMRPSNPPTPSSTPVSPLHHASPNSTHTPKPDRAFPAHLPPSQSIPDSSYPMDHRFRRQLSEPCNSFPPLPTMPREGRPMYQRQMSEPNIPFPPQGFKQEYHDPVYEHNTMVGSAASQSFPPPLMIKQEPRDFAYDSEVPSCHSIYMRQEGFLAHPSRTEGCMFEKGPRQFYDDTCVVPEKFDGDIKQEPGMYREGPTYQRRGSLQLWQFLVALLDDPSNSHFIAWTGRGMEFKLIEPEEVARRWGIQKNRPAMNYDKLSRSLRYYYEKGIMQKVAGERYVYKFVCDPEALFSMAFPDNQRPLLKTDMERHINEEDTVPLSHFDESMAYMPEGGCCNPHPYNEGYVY
Sequence,binding signal (FLI1),binding signal (ELK1),binding signal (GABPA),binding signal (ERG),binding signal (ELF1),binding signal (EHF),binding signal (SPI1),binding signal (SPIB),binding signal (ELK3),binding signal (FEV),binding signal (ETV5),binding signal (SPIC),binding signal (ELF4),binding signal (ELK4),binding signal (ETV2),binding signal (ELF3),binding signal (ETV1)
GCGCTC,"1.26 fold enrichment (6-mer frequency, TF over GST control)","1.2 fold enrichment (6-mer frequency, TF over GST control)","1.16 fold enrichment (6-mer frequency, TF over GST control)","1.15 fold enrichment (6-mer frequency, TF over GST control)","1.12 fold enrichment (6-mer frequency, TF over GST control)","1.09 fold enrichment (6-mer frequency, TF over GST control)","1.13 fold enrichment (6-mer frequency, TF over GST control)","1.18 fold enrichment (6-mer frequency, TF over GST control)","1.15 fold enrichment (6-mer frequency, TF over GST control)","1.06 fold enrichment (6-mer frequency, TF over GST control)","1.13 fold enrichment (6-mer frequency, TF over GST control)","1.04 fold enrichment (6-mer frequency, TF over GST control)","1.24 fold enrichment (6-mer frequency, TF over GST control)","1.19 fold enrichment (6-mer frequency, TF over GST control)","1.22 fold enrichment (6-mer frequency, TF over GST control)","1.19 fold enrichment (6-mer frequency, TF over GST control)",
TGACTG,"1.13 fold enrichment (6-mer frequency, TF over GST control)","1.09 fold enrichment (6-mer frequency, TF over GST control)","1.16 fold enrichment (6-mer frequency, TF over GST control)","1.01 fold enrichment (6-mer frequency, TF over GST control)","1.05 fold enrichment (6-mer frequency, TF over GST control)",,"1.1 fold enrichment (6-mer frequency, TF over GST control)","1.11 fold enrichment (6-mer frequency, TF over GST control)",,"1.05 fold enrichment (6-mer frequency, TF over GST control)","1.03 fold enrichment (6-mer frequency, TF over GST control)","1.03 fold enrichment (6-mer frequency, TF over GST control)","1.09 fold enrichment (6-mer frequency, TF over GST control)","1.16 fold enrichment (6-mer frequency, TF over GST control)","1.09 fold enrichment (6-mer frequency, TF over GST control)","1.04 fold enrichment (6-mer frequency, TF over GST control)","1.03 fold enrichment (6-mer frequency, TF over GST control)"
